# Assay outcomes deposited in PubChem BioAssay by National Center for Advancing Translational Sciences (NCATS).
# MARV entry inh: blocks Marburg virus binding to or entry into cells. Marburg virus pseudotyped entry inhibition, cell reporter. Potency, µM (doses to about 37.8 µM), for the others: top-dose activity change, negative = inhibition, hits mostly inhibitors. actives 1.8% (n = 300,000). AID 540276; calls by dose curve; tested in HEK293 cells; note: potency is the fitted concentration of half-maximal effect
# Vaccinia mCherry: inhibitors of vaccinia virus infection (mCherry reporter signal) | Vaccinia virus mCherry reporter infection, fluorescence | Potency, µM (highest dose often 36.5 µM), for the others: at the highest dose activity change, negative = inhibition, actives largely listed as inhibitors | actives 0.63% (n = 310,000) | AID 720579; calls by dose curve; tested in A549 cells; note: potency is the fitted concentration of half-maximal effect; nearly all actives have a fitted effect of over 35% in size
# HCMV inh: blocks human cytomegalovirus replication; HFF cells, HCMV-luciferase reporter, 72 h; active compounds read low; activity change, negative = inhibition, % at 57.5 µM; actives 4.5% (n = 410,000); in the data active = activity change below about -60%; inconclusive = no clear call, values can overlap the other calls; inactive = above about -39%
#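 After 16 h attachment at 37C, HFF cells received test compound and HCMV-luciferase (1 PFU/cell); reporter luminescence read 72 h later, data normalized against buffer-only and known inhibitor Salinomycin.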
# VACV Venus inh: vaccinia inhibition (Venus reporter). Vaccinia virus Venus reporter expression, fluorescence. actives 0.46% (n = 330,000). Potency, µM (doses to about 36.5 µM), without a hit: top-dose activity change, negative = inhibition, hits mostly inhibitors; calls by dose curve; tested in A549 cells; note: potency is the fitted concentration of half-maximal effect; nearly all actives have a fitted effect of over 30% in size
# Lassa entry inh: inhibitors of Lassa virus binding or cell entry; Lassa virus pseudotype entry inhibition, cell reporter; Potency, µM (series often up to 37.9 µM), for the others: top-dose activity change, negative = inhibition, actives largely listed as inhibitors; actives 1.2% (n = 300,000); AID 540256; calls by dose curve; tested in HEK293 cells; note: potency is the fitted concentration of half-maximal effect; nearly all actives have a fitted effect of over 50% in size
# FMDV antiviral: foot and mouth disease virus antiviral activity; FMDV antiviral cell-based qHTS; AID 1159524; Potency, µM (series often up to 57.9 µM), for the others: at the highest dose activity change, negative = inhibition, hits mostly inhibitors; actives 1.2% (n = 410,000); calls by dose curve; tested in HEK293T cells; note: read-out not given here; potency is the fitted concentration of half-maximal effect; nearly all actives have a fitted effect of over 45% in size
# * = called active by the depositor; i = inactive; ? = inconclusive; . = not tested or not shown; + = active, no number; [ ] = remark or other dose. Sampled rows, rich in hits. Any-hit rate of the full collection: about 6.5%. % is set by controls: 0 for no effect and ±100 for the full control effect.
SMILES,MARV entry inh,Vaccinia mCherry,HCMV inh,VACV Venus inh,Lassa entry inh,FMDV antiviral
C[C@H](N)Cc1c[nH]c2ccc(OCc3cccs3)cc12,21µM*,.,.,.,.,-8%
COc1ccccc1OCc1nc(C#N)c(NCc2ccc(C)cc2)o1,-23%[46.1 µM],-10%,2,8%,-8%[46.1 µM],-13%
CCN(CC)S(=O)(=O)c1ccc2[nH]cc(C(=O)NCCN3CCCCC3C)c(=O)c2c1 (stereo unspecified),-4%,-7%,6,-4%,-12%,-3%
COc1ccc2c(c1)[C@@H](NCc1nccs1)[C@H](C)[C@@H](c1ccccc1)N2C(=O)NC(C)C,.,.,-9,.,.,.
Clc1ccc(-n2cccc2CN2CCc3nnc(Cc4ccccc4)n3CC2)nc1,.,i,.,-11%,.,-13%
Cc1cccc(-c2nc(S(=O)(=O)c3ccc(F)cc3)c(NCCCN3CCOCC3)o2)c1,?,-3%,-16,-13%,?,-10%
O=C(c1cc(-c2ccc(O)cc2)on1)N1CCN(c2ccc(F)cc2)CC1,.,14%,-63*,-13%,.,-30%
Cc1cc(NC(=O)CN2C(=O)CC(c3ccco3)Sc3ccccc32)no1 (stereo unspecified),.,i,.,-5%,.,-2%
c1ccc(CC2CCN(C3=Nc4cccc5cccc3c45)CC2)cc1,16µM*,-13%,.,-28%,-10%,?
Cc1ccc(S(=O)(=O)N/N=C\c2ccc([N+](=O)[O-])o2)cc1C,8%[46.1 µM],-7%,13,-5%,?,2%
Cc1ccc(COC(=O)c2nn(C)c(=O)c3ccccc23)cc1,27%[46.1 µM],-17%,-92*,-20%,?,?
Cn1cnc([N+](=O)[O-])c1S(=O)(=O)c1cccc(Cl)c1,-31%,.,31,.,-18%,25µM*
CN(C)c1ccc(/C=C\C=C/c2ccnc3ccccc23)cc1,.,51%,.,18%,.,.
O=[N+]([O-])c1cnn(-c2nc(-c3ccccc3)cc(C(F)(F)F)n2)c1,?,-5%,-76*,-8%,17%[46.1 µM],-17%
COc1ccc(CCN2C(=O)CCC2(C)c2nnnn2-c2ccc3c(c2)OCCO3)cc1OC (stereo unspecified),.,41%,-83*,0%,.,-12%
CCCCN(CCC(=O)O)c1ccc(/C=C/c2ccnc3ccccc23)cc1,.,?,.,-8%,.,.
CN(C)c1ccc(C=O)cc1[N+](=O)[O-],.,-14%,.,-14%,.,.
C=CCN1c2ccccc2Sc2cnccc21,.,-4%,-68*,-3%,.,?
CN(C(=O)CSc1nc2ccc(NC(=O)COc3ccc(F)cc3)cc2s1)c1ccccc1,?,?,-70*,?,?,?
CCn1ncc(/C=C/C(=O)C2CC2)c1C,?,-25%,48,-8%,15%,26%
NC(=S)N=Nc1c(O)n(CCCl)c2ccc(Br)cc12,-21%,?,-23,?,-15%,-18%
CN(C)CCCNc1cc(C(C)(C)C)nc2c(-c3ccc(Cl)cc3)cnn12,?,i[7.34 µM],-103*,-5%[7.34 µM],?,1%
O=C(C1CCN(CCCc2ccccc2)CC1)N(CCc1ccccc1)Cc1ccccc1,?,?,-25,?,11µM*,-14%
Cc1cc(C(=O)Nc2ccc(Nc3ccccc3)cc2)ccc1[N+](=O)[O-],0%,i,-21,?,2%,-23%
COc1ccc(C2CC(c3ccc(Br)cc3)=NN2C(=O)CCC(=O)O)cc1OC (stereo unspecified),-6%[46.1 µM],i,-8,-12%,-20%[46.1 µM],-9%
Cc1ccc2occ(/C=N/NC(=O)c3ccncc3)c(=O)c2c1,.,.,-31,.,.,1%
CCCN1CCN(CCCNC(=O)c2cc3c(Cl)nc4ccccc4c3s2)CC1,?,12%,-80*,1%,3%[46.1 µM],-20%
CCOC(=O)c1c(C)nc2sc3c(=O)n(-c4ccc(OC)cc4)cnc3c2c1-c1ccc(OC)cc1,2%,-15%,-6,-3%,-9%,-1%
Cc1cc(C)c[n+](C2=C([O-])c3ccccc3C(=O)/C2=N\S(=O)(=O)c2cccs2)c1,.,.,0,.,.,40µM*
